Experimental data from PubChem BioAssay (NCI).
Compounds without any hit were thinned out: in the full panel of roughly 83,000, 20% have a hit.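 Growth was measured after 48 h exposure to one concentration of compound in 96-well plates. Values under 10 count as active.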 A number with no mark means an inactive call. Calls of active or inactive are those of the source.

System: HL-60(TB) leukemia
Experiment: NCI-60 one-dose screen, 48 h (100 = growth as untreated, 0 = no growth, -100 = all killed)
Conditions: 10 µM unless noted

Point of comparison: `O=C(O)CSc1ccc(NCc2oc(CO)cc(=O)c2O)cc1`, growth 69.3%. Against it:
- Cc1nc2ccc(C(=O)NCc3cc(C(=O)O)c(C)o3)cc2nc1C — higher, 103%
- C/C(=N\O)[C@@H]1CC[C@]2(CO)CC[C@]3(C)[C@H](CC[C@@H]4[C@@]5(C)CCCNC(C)(C)[C@@H]5CC[C@]43C)[C@@H]12 — higher, 95.1%
- Nc1nc2ccc([C@@H]3Nc4ccc5[nH]ncc5c4[C@H]4[C@H]5CCC(C5)[C@H]43)cc2s1 — lower, 12.4%
- C=C1CCC2C3(C)COC(C)(C)OC3CCC2(C)C1C/C=C1/C(=O)OCC1Oc1ccccc1OC (stereo not given) — lower, 38.6%
- COc1ccc(C2CC(=O)Oc3c(OC)c4c(c(OC)c32)OCO4)cc1 (stereo not given) — higher, 95.6%
- Cc1ccc(C(=O)Nc2ccc(CN3CCN(C)CC3)c(C(F)(F)F)c2)cc1C#Cc1cnc(N)c2ccc(C#N)cc12 — lower, 30.9%
- C1CCC(C(CC2CCCCN2)C2CCCCC2)CC1 (stereo not given) — lower, 11.1%
- CNC(=O)c1ccccc1CC1(O)c2ccccc2Oc2ccccc21 — lower, 17.8%
- O=C(c1ccc(Cl)cc1)c1ccc(Cl)cc1 — higher, 113%
- COCCCNS(=O)(=O)c1ncnc2nc[nH]c12 — higher, 82.2%
- COc1ccc([N+](=O)[O-])c(S(=O)(=O)c2ccc(Cl)cc2)n1 — lower, 38.2%
- CCC(c1cccc(O)c1)C(CC)c1cccc(O)c1 (stereo not given) — lower, 20.7%
- O=c1cc(-c2ccc(OCc3ccccc3)cc2)oc2c(I)c(OCc3ccccc3)cc(OCc3ccccc3)c12 — higher, 117%
- COc1cc2oc(-c3cccc(C(=O)Nc4ccc(Cl)cc4)c3)cc(=O)c2c(O)c1OC — higher, 85.6%
- Nc1nc2ccccc2c2c(=O)c3cccc(Cl)c3sc12 — higher, 93.7%
- OC(CSc1ccccc1)CN1CCN(c2cccc(Cl)c2)CC1 (stereo not given) — higher, 85.7%
- COc1ccc(/C=C/C(=O)/C=C/c2cc3ccc(Cl)cc3[nH]c2=O)cc1 — higher, 71%
- Cc1ccc(-c2cc3c(SCC(=O)Nc4cc(C(F)(F)F)ccc4Cl)nccn3n2)cc1 — lower, 12.6%
- COc1ccc(-c2c(N)n[nH]c2-c2ccccc2O)cc1OC — higher, 110%
- Cc1cc(N)cc(C)c1-c1c(Br)cc(N)cc1Br — lower, 10.4%
- Cc1cc(C(=O)CCCC(=O)c2cc(C)c(O)c(C)c2)cc(C)c1O — higher, 84.6%
- CCN(CC)CCN1CC(=O)Nc2cc(Cl)ccc21 — higher, 98.9%
- Cc1cc(C)n(C(=O)CSc2nc3sc4c(c3c(=O)n2-c2ccccc2)CCCCC4)n1 — higher, 107%
- N#Cc1c(-c2ccc(Cl)cc2)nc(NN=Cc2ccco2)nc1N1CCOCC1 — higher, 108%
- O=C(CCc1nnc2sc(-c3ccccc3)nn12)c1nc2ccccc2[nH]1 — higher, 105%
- C=C1C(=O)O[C@H]2[C@H]1CC/C(COC(=O)n1ccnc1)=C\CC[C@@]1(C)O[C@@H]21 — lower, 64.3%
- Cc1ccc(Nc2nnc(-c3ccc(Cl)cc3)o2)c(C)c1 — higher, 84.2%
- O=C1CCCCN1c1ccc(C2=NCCCN2)cc1 — higher, 70.7%
- c1ccc(CCSc2ncnc3nc[nH]c23)cc1 — higher, 74.7%
- CCN1CCN(Cc2ccc(Cc3ncc(F)c(-c4cc(F)c5nc(C)n(C(C)C)c5c4)n3)nc2)CC1 — lower, 27.3%

For `COc1cccc(/C=C2\COc3ccc(O)cc3C2=O)c1`, the growth was -20.1% (active).
For `Cc1ccc(S(=O)(=O)OC[C@@]2(C)CC[C@]3(C)CC[C@]4(C)C(=C3C2)C=C[C@@H]2[C@@]3(C)CCCNC(C)(C)[C@@H]3CC[C@]24C)cc1`, the growth was -58.4% (active).
With `COc1ccc(Cc2cnc(NC(=O)c3ccc4c(c3)OCCO4)s2)cc1` the growth was -42.1% (active).
For `COc1ccc2c(c1)O/C(=C\c1ccc([N+](=O)[O-])s1)C2=O`, the growth was 7.46% (active).
In the case of `CCN1C(=O)N(CC)C2Nn3c(s/c(=C\c4ccccc4F)c3=O)=NC21` (stereo not given), the growth is reported as 7.77% (active).
In the case of `COc1ccc2c(c1)c(CC(=O)[Se]C)c(C)n2C(=O)c1ccc(Cl)cc1`, the growth is reported as -38.9% (active).
For `COc1cc(C(=O)Nc2cc(O)c(CC=C(C)C)c(O)c2)cc2c1O[C@]1(C)CC[C@@H](O)C(C)(C)[C@H]1C2`, the growth was 5.12% (active).
`Cc1cc(NS(=O)(=O)c2ccc(-c3cnc(C4CC4)o3)cc2)ccc1Cl` was tested, and the growth was 0.815% (active).
For `O=C(/C=C/c1ccc(F)cc1)Nc1ncc(Cc2ccc(F)cc2)s1`, the growth was -26.6% (active).
